Source: PubChem BioAssay AID648 (SRMLSC, 2007)
Screen size: about 86,000 compounds; about 920 (1.1%) were called active.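 Rule for the calls: active = viability at or below 30%; inactive = viability above 30%.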 The full list was thinned out, with actives kept by preference.

Test: endothelial cell growth inhibition – HUVEC, 384-well, primary screen (AID 648);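 note: 100% = median luminescence of DMSO-only cell control wells on each plate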
Details: HUVEC proliferation, CellTiter-Glo luminescence, 72 h; hits give low values; screened at 10 µM (by protocol)

Compound	viability
O=C(Nc1ccc2oc(-c3ccc4ccccc4c3)nc2c1)c1cccs1	22% (active)
Cc1[nH]n(-c2cccc(Cl)c2)c(=O)c1-c1ccc(Cl)cc1	63.2% (inactive)
COc1ccc(-c2cc(C)nc3nc(N)nn23)cc1	86.4% (inactive)
COc1ccc(-c2n[nH]c(C)c2-c2ccc(OC)c(OC)c2)c(O)c1	48.7% (inactive)
CCN(CC)C(=O)CSc1nnc(-c2cccc(OC)c2)o1	104% (inactive)
O=C(NCC1CCCO1)c1ccc2ccccc2n1 (stereo not given)	89.6% (inactive)
O=C(CO/N=C/c1ccccc1O)NNC(=O)c1ccccc1Cl	97.1% (inactive)
Brc1ccc(-c2nnc(-c3ccccc3)o2)o1	90.9% (inactive)
Cc1cccc(NC(=O)N(Cc2cc3cc(C)cc(C)c3[nH]c2=O)CC2COCCO2)c1 (stereo not given)	77.6% (inactive)
Fc1ccc(-n2c(Cc3ccccc3)nnc2SCc2nc(-c3ccc(Cl)cc3)no2)cc1	76.6% (inactive)
COc1ccc(-c2nnc(SCc3cccnc3)o2)cc1	104% (inactive)
O=c1c2ccccc2nc(N/N=C/c2ccccc2)n1O	101% (inactive)
OCCCN1c2ccccc2Nc2nnc(-c3ccccc3)cc21	69.2% (inactive)
O=C(Nc1ccc2nc3n(c(=O)c2c1)CCCCC3)c1ccccc1Cl	109% (inactive)
COC(=O)C1C(=O)NCC1c1ccc(OC)cc1 (stereo not given)	93.7% (inactive)
CC1CCC(N2CC(=O)N(Cc3ccc4c(c3)OCO4)C(c3ccc(F)cc3)C2=O)CC1 (stereo not given)	104% (inactive)
Cc1cc(NC(=O)CCC(=O)N(CC(=O)NCC2CCCO2)c2ccccc2C)no1 (stereo not given)	105% (inactive)
Cc1nnc(SC(C)C(=O)Nc2ccc(S(=O)(=O)NC3CCCCC3)cc2)s1 (stereo not given)	104% (inactive)
COc1ccccc1N1CCN(Cc2nnnn2CCc2ccccc2)CC1	100% (inactive)
CCc1cc(=O)oc2cc(OCC(=O)N3CCCc4ccccc43)ccc12	80.5% (inactive)
O=C(O)CSCC(=O)Nc1cccc(C(F)(F)F)c1	89.5% (inactive)
CCNC(=O)NC(=O)C(C)OC(=O)c1cc(S(=O)(=O)N2CCCCCC2)ccc1OC (stereo not given)	79.6% (inactive)
O=C1CCCCC(=O)c2ccccc2N1	98.7% (inactive)
Fc1ccccc1/C=C1\CCCC2=C1Nc1ncnn1C2c1ccccc1F (stereo not given)	13% (active)
O=C(Nc1ccccc1)c1ccc2c(c1)OCO2	94% (inactive)
COc1ccccc1-n1nnnc1S(=O)(=O)Cc1ccc(Cl)cc1	11.8% (active)
OC(COc1ccc2c(c1)CCC2)CN1CCN(c2cccc(Cl)c2)CC1 (stereo not given)	83.9% (inactive)

Compound	viability
OCCN1CCOCCOCCN(CCO)CCN(CCO)CC1	105% (inactive)
CCN1CCN(C(c2cccnc2)c2cc(Cl)c3cccnc3c2O)CC1 (stereo not given)	74.6% (inactive)
O=C(NCCN1CCOCC1)c1c(F)c(F)c(F)c(F)c1F	94.7% (inactive)
CCSc1nnc(NC(=O)Cc2ccccc2OC)s1	93.5% (inactive)
COc1cccc2c1OCC1COc3c(c(=O)n(C)c(=O)n3C)C21 (stereo not given)	104% (inactive)
Cc1ccc(C(CC(=O)O)Nc2nc(N3CCCCC3)nc(N3CCCCC3)n2)cc1 (stereo not given)	99.9% (inactive)
CC(C)NC(=O)C(=O)NCCN1CCN(S(=O)(=O)c2ccc(Cl)cc2)CC1	114% (inactive)
Oc1ccc2ccc3cccc[n+]3c2c1	97.5% (inactive)
CCOC(=O)c1cnc(SCc2nc(N)nc(Nc3ccc(OC)cc3)n2)nc1N	111% (inactive)
O=C(CCN1C(=O)c2ccccc2C1=O)NCCN1CCOCC1	93.8% (inactive)
COc1ccc(-c2nnco2)cc1OC	102% (inactive)
CC(C)(C)c1cc(=O)n2c(nc3ccccc32)[nH]1	103% (inactive)
Cn1c(N)c(C(=O)COC(=O)C23CC4CC(CC(C4)C2)C3)c(=O)n(C)c1=O	99.2% (inactive)
CC1=C/C(=N\OS(=O)(=O)c2ccccc2)C=CC1=O	1.29% (active)
COc1ccc(Nc2ncc(C(=O)N3CCN(c4ccccc4OC)CC3)c3ccccc23)cc1	62.2% (inactive)
CC(C)Cn1c(N)c(C(=O)NCc2cccs2)c2nc3ccccc3nc21	3.01% (active)
CC(C)NS(=O)(=O)c1ccc(NC(=O)C2CCCCC2)cc1	106% (inactive)
Cc1cccc(C)c1N1CCN(S(=O)(=O)N2CCOCC2)CC1	108% (inactive)
OCCNc1nc2ccccc2n1-c1ncnc2sc3c(c12)CCC3	4.2% (active)
O=S(=O)(NCC1OCCc2ccccc21)c1ccccc1 (stereo not given)	104% (inactive)
COc1ccc(Nc2oc(-c3ccccc3Cl)nc2C#N)cc1	29.9% (active)
O=C(COc1cc(Cl)c(Cl)cc1Cl)NC(=O)NC1CCCC1	88.8% (inactive)
COc1ccc(CC(=O)Nc2ccc(-c3nnc(-c4ccc(C)cc4)o3)cc2)cc1	61.7% (inactive)
Cc1nc(NC(=O)CN(C)S(=O)(=O)c2ccc(Cl)cc2)sc1C	101% (inactive)
COc1ccc(NC(=O)/C(Cl)=C(/Cl)S(=O)Cc2ccc(C)cc2)cn1 (stereo not given)	1.52% (active)
c1ccc2c(c1)C(=NC1CCCCC1)NC2=NC1CCCCC1	26.7% (active)
Cc1ccc(OCC(=O)N/N=C\c2ccco2)c(C)c1	93% (inactive)

Compound	viability
O=C(O)CCC(=O)NCc1ccc2[nH]c3c(c2c1)CCCC3	98.8% (inactive)
Cc1coc2c(O)cc3c(c12)OC1(N2CCCCC2)C(=O)NCCCC31 (stereo not given)	6.44% (active)
CCNS(=O)(=O)c1ccc(NC(=O)Nc2cccc(C(F)(F)F)c2)cc1	29.7% (active)
COc1ccc(-c2cn(-c3ccc(C)cc3)c(=O)n2CC(=O)Nc2ccc(OC)c(OC)c2)cc1	92.4% (inactive)
CC(C)c1cc(C(=O)O)n[nH]1	90.3% (inactive)
O=C(c1cccc(C(=O)N2CCN(c3ccc(F)cc3)CC2)c1)N1CCN(c2ccc(F)cc2)CC1	92.2% (inactive)
COc1ccccc1N1CCN(C(=O)CN(Cc2ccc(Cl)cc2)S(C)(=O)=O)CC1	109% (inactive)
N#Cc1c(NC(=O)CSc2nc3ccccc3c(=O)n2Cc2ccco2)sc2c1CCCC2	58.5% (inactive)
COC(=O)c1[nH]c2ccc(Br)cc2c1NC(=O)Oc1ccccc1	86.1% (inactive)
O=C(COc1ccc(S(=O)(=O)NCc2ccccc2)cc1)N1CCOCC1	98.2% (inactive)
Cc1cc(=O)oc2cc(OCC3CC(c4ccccc4Cl)=NO3)ccc12 (stereo not given)	44.4% (inactive)
CC(C)(O)C(=O)NN(C(=O)c1ccccc1)c1cccc(Br)c1	109% (inactive)
N/C(=N\OC(=O)Nc1ccc(Cl)c(Cl)c1)c1ncc(C(F)(F)F)cc1Cl	60.3% (inactive)
Cc1ccc(CN(C(=O)c2sc3ccccc3c2Cl)C2CCS(=O)(=O)C2)cc1 (stereo not given)	80.5% (inactive)
COc1cccc(NC(=O)CN(C)S(=O)(=O)c2ccc(C)cc2)c1	97.5% (inactive)
COc1ccc(-n2c(SCC(=O)Nc3sc4c(c3C#N)CCCC4)nnc2-c2ccc(O)cc2)cc1	3.66% (active)
CN=C1SC(CC(=O)Nc2ccc(C(=O)O)cc2)C(=O)N1C (stereo not given)	88% (inactive)
CC(C)c1ccc(OCC(O)Cn2cnc3ccccc32)cc1 (stereo not given)	84.8% (inactive)
CC(Nc1nc(N2CCCC2)nc2ccccc12)c1ccccc1 (stereo not given)	4.14% (active)
COc1ccc(/C=C/C(=O)Nc2c(C)nn(C)c2C)cc1COc1ccc(Br)cc1	46.5% (inactive)
O=C(CC(O)(C(F)(F)F)C(F)(F)F)Nc1ccc(Cl)c(Cl)c1	3.08% (active)
CCn1nnnc1SCC(=O)c1ccc(C)cc1C	92.1% (inactive)
CCCCCCc1cc2cc(-c3nnc(-c4cccc(OC)c4)o3)c(=O)oc2cc1O	31.1% (inactive)
CCOc1ccc(S(=O)(=O)N2CCCCCC2)c2ccccc12	102% (inactive)
CC(C)(C)n1nnnc1C(c1ccc(F)cc1)N1CCN(Cc2ccc3c(c2)OCO3)CC1 (stereo not given)	89% (inactive)
COc1ccc(Cl)cc1C(=O)NCC#N	91.6% (inactive)
